Shown are actives, neighbours in structure and some others; about 8.9% of the full set was active somewhere.
D3 antag: qHTS of D3 Dopamine Receptor Antagonist: qHTS; hit rate 2.5% among 360,000; D(3) dopamine receptor (Homo sapiens), P35462; D3R cells, DiscoveRx beta-arrestin luminescence, antagonist mode; hits give low values; AID 652054, 2013; max response, negative = inhibition, %; in the data active means max response below about -50%; inconclusive means no clear call, values can overlap the other calls; further: on the % scale 0 is the no-effect control and ±100 the full control effect
Target sequence (P35462 whole entry, looked up): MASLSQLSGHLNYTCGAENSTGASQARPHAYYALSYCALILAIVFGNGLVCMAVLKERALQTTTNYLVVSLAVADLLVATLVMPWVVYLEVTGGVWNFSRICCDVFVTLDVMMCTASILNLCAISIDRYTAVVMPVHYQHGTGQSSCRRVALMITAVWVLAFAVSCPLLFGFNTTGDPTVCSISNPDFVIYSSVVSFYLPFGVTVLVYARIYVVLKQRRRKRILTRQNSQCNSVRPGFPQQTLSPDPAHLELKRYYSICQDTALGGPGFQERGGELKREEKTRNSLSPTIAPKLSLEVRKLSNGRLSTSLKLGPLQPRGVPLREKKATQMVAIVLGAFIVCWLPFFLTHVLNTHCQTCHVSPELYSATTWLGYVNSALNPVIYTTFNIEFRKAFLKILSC
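Cells plated overnight at 1500 cells/well, then exposed to library compounds with dopamine controls for 90 minutes at 37 degrees C. DiscoveRx reagent added for 30–60 minutes at room temperature; luminescence read, quantitative HTS format.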
MCF10A rerep: A quantitative high throughput screen for small molecules that induce DNA re-replication in MCF 10a normal breast cells; MCF 10A DNA re-replication, Hoechst nuclear intensity, 48 h; Potency, µM (doses to about 46.1 µM), without a hit: top-dose activity, positive = re-replication, most hits filed as activators; hit rate 2.9% among 350,000; AID 624296, 2012; further: potency means the concentration at half of the fitted maximal effect; % of control where 0% means no effect; nearly all actives have a fitted effect of over 50% in size
DRD3 agonist: qHTS of D3 Dopamine Receptor Agonist: qHTS; D(3) dopamine receptor (Homo sapiens), P35462; D3R DiscoveRx beta-arrestin cells, luminescence, 90 min; max activation, %; hit rate 0.58% among 410,000; in the data active means max activation above about 30%; further: 0% is about no effect
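Agonist-mode cell screen: cells plated at 1500/well and incubated overnight at 37 °C, then exposed to library compounds for 90 min at 37 °C. Detection reagent was added for 30–60 min at room temperature, and luminescence was read.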
KB-V1 cytotox: qHTS assay for MDR1-selective chemotherapeutics: Primary screen using the drug-selected MDR subline cells KB-V1; Potency, µM (doses to about 46.1 µM), hits mostly cytotoxic; hit rate 3.4% among 400,000; KB-V1 MDR cells viability, CellTiter-Glo, 72 h; further: potency means the concentration at half of the fitted maximal effect; on the % scale 0 is the no-effect control and ±100 the full control effect; nearly all actives have a fitted effect of over 60% in size
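Following 72 h at 37 degrees C with compound, KB-V1 cell viability was read by CellTiter-Glo luminescence, medium being phenol-red-free DMEM plus 10% FBS; concentration-response parameters came from normalized, curve-fitted qHTS data.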
SW480 rereplic: A quantitative high throughput screen for small molecules that induce DNA re-replication in SW480 colon adenocarcinoma cells | SW480 DNA re-replication, Hoechst DNA content imaging, 48 h | hit rate 1.8% among 340,000 | AID 624297, 2012 | Potency, µM (titrated, usually from 46.1 µM), for the others: top-dose re-replication activation, actives largely listed as activators; further: potency means the concentration at half of the fitted maximal effect; % of control where 0% means no effect; nearly all actives have a fitted effect of over 55% in size
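Treated cells incubate 48 hr (37 C, 5% CO2), are stained 40 min with Hoechst, and nuclear fluorescence is enumerated; a rise in nuclei with high DNA signal marks re-replication.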
KB-3-1 tox: qHTS assay for MDR1-selective chemotherapeutics: Primary screen using the parental adenocarcinoma cell KB-3-1. KB-3-1 viability, CellTiter-Glo ATP luminescence, 72 h. Potency, µM (top dose mostly 46.1 µM), most hits filed as cytotoxic. hit rate 1.4% among 400,000; further: potency means the concentration at half of the fitted maximal effect; on the % scale 0 is the no-effect control and ±100 the full control effect; nearly all actives have a fitted effect of over 60% in size
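Screening of KB-3-1 cells (DMEM, 10% FBS, phenol-red free) ran from lowest to highest compound concentration; after 72 h at 37 °C viability was read luminescently and curves fitted.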
Active calls of the source: *; i = inactive; ? = inconclusive; nt = no result shown. Unless noted, the call rests on the fitted dose curve; in most records, active means well fitted curve in the direction sought with a large enough effect; inconclusive means small, poorly fitted or top-dose-only effect, or another doubt; inactive means no such curve, though single readings can be large; an effect the other way counts as inactive or inconclusive.

SMILES	D3 antag	MCF10A rerep	DRD3 agonist	KB-V1 cytotox	SW480 rereplic	KB-3-1 tox
Nc1c(Cl)cc2c(c1Oc1ccccc1)C(=O)c1ccccc1C2=O	8.6	13µM*	2.9	?	?	i
CCCC1C(=O)Nc2ccccc2N1C(=O)c1ccc(C(C)(C)C)cc1 (configuration not stated)	-16.2	25.9µM*	4.1	i	?	i
COc1cc2[nH]c(-c3ccc(C)cc3)cc(=O)c2cc1OC	-111.5*	-6.6%	-67.6	i	-11.8%	i
CCOC(=O)c1c(Nc2cc(C)cc(C)c2)nnc(-c2ccccc2)c1-c1ccccc1	nt	nt	4.8	i	nt	i
O=C(COC(=O)c1ccccc1Nc1ccccc1)Nc1ccccc1	9.8	?	0.9	i	16.0%	i
O=C(c1ccc2ncsc2c1)N1CCN(c2ccccc2Cl)CC1	2.0	28.1%	3.1	?	27.7%	i
CC(=O)N/N=C(\C)c1ccc2c(c1)OCCO2	1.1	-4.3%	-8.6	23.1µM*	-7.4%	?
CCOc1ccccc1OCCCCCc1c(C)n[nH]c1C	20.4	5.7%	3.0	2.91µM*	?	20.6µM*
O=C(Nc1nnc(SCC(=O)N2CCCCC2)s1)c1cccs1	22.9	-2.5%	-1.2	20.6µM*	-6.1%	i
COc1cc2c(=O)c(C(=O)c3ccc(F)cc3)cn(Cc3cccc(F)c3)c2cc1OC	nt	nt	11.1	i	nt	i
Cc1cc(Cl)ccc1OCc1n[nH]c(=S)n1C1CCCCC1	-63.6*	25.9µM*	-3.0	i	-1.5%	i
Cc1coc2c(C)c3oc(=O)c(CCC(=O)NCCCn4ccnc4)c(C)c3cc12	-69.3*	-11.3%	-48.5	i	?	i
C/C(=N/NC(=O)Cc1cccc2ccccc12)c1cccs1	-19.8	3.1%	-1.4	?	0.7%	i
Cc1cc(C)nc(NC(=NCCc2c[nH]c3ccccc23)NC(=O)Nc2ccccc2)n1	4.1	25.9µM*	-5.7	i	?	i
CN(C)CCN1CCN(C2CN(Cc3cn(Cc4ccc(C(F)(F)F)cc4)nn3)S(=O)(=O)C2)CC1 (configuration not stated)	?	nt	-5.9	i	nt	i
COc1ccc(C2CC(=O)c3c([nH]c(C(=O)OC4CCCCCC4)c3C)C2)cc1 (configuration not stated)	nt	nt	1.1	i	nt	i
Cc1nc(-c2ccc(S(=O)(=O)Nc3ccc(OC(F)(F)F)cc3)cc2)co1	nt	nt	5.8	i	nt	i
O=C(Oc1c(Cl)cc(Cl)c2cccnc12)c1cccs1	?	6.51µM*	-16.4	?	?	?
COc1cc2ncnc(NCc3cccs3)c2cc1OC	12.8	2.59µM*	4.0	?	-23.9%	?
CC(C)Cn1c(=O)c2ccccc2n2c(CCC(=O)NC(C)c3ccccc3)nnc12 (configuration not stated)	nt	nt	16.0	nt	nt	nt
COCCNC(=O)c1c(C)cc(C)cc1C	-76.9*	3.9%	0.1	i	-2.4%	i
CCCCCCCCCCCCCCCC(=O)OCC(COC(=O)CCCCCCCCCCCCCCC)OC(=O)CCCCCCCCCCCCCCC	nt	5.0%	5.7	nt	2.4%	nt
COC(=O)c1ccc(NC(=O)C(=O)NCCc2sc(-c3cccc(F)c3)nc2C)cc1	nt	nt	4.5	i	nt	i
CCc1ccc(NC(=O)N(Cc2ccco2)C(C)c2cccs2)cc1 (configuration not stated)	-22.2	?	-9.0	20.6µM*	1.7%	?
O=C(Nc1ccc(/C=C/c2ccc(NC(=O)c3cc(S(=O)(=O)O)c4cccnc4c3O)cc2S(=O)(=O)O)c(S(=O)(=O)O)c1)c1cc(S(=O)(=O)O)c2cccnc2c1O	nt	nt	-20.1	nt	nt	nt
SMILES	D3 antag	MCF10A rerep	DRD3 agonist	KB-V1 cytotox	SW480 rereplic	KB-3-1 tox
O=C(NCCCN1CCCC1=O)c1cc(S(=O)(=O)N2CCOCC2)c(Cl)cc1Cl	-16.3	-0.9%	-1.8	i	4.61µM*	i
CC(=O)Nc1ccc(NC(=O)C(C)OC(=O)c2ccc(S(=O)(=O)N3CCCCCC3)cc2)cc1 (configuration not stated)	-11.7	14.6µM*	-5.4	?	?	?
Cc1ccc(C)c(Oc2ncnc(N)c2[N+](=O)[O-])c1	2.4	4.9%	1.6	i	-0.8%	i
N#Cc1c(NC(=O)CN2CCOCC2)oc(-c2ccccc2)c1-c1ccccc1	-59.2*	3.7%	-2.8	i	-3.6%	i
Cc1cccc(N2CCN(C(=O)Nc3cn(CC(C)C)c(=O)c4ccccc34)CC2)c1C	nt	nt	3.6	i	nt	i
O=C(NCc1ccc(F)cc1)c1cc2c(=O)n3ccccc3nc2s1	nt	nt	-19.7	i	nt	i
O=C(C[n+]1cccc(Br)c1)c1ccc(O)c(O)c1	nt	nt	nt	i	nt	?
CCc1ccc(/C(C)=N\Nc2ccc([N+](=O)[O-])cc2)cc1	-16.7	9.2µM*	-5.4	i	14.6µM*	i
Cc1nn(CC(=O)NCCc2ccc(Cl)cc2)c(=O)c2cc3cc(F)ccc3n12	nt	nt	4.6	i	nt	i
CCC(C)NC(=O)c1ccccc1NC(=O)c1ccc(CSc2ccc(C)cc2)cc1 (configuration not stated)	-10.6	17.1%	1.3	i	-13.6%	i
COc1ccc(C(=O)Nc2ccc3[nH]ccc3c2)cc1	-19.6	?	7.0	16.4µM*	?	16.4µM*
CCc1nc(-c2ccc(C)c(S(=O)(=O)N3CCN(c4ccc(C(C)=O)cc4)CC3)c2)no1	nt	nt	1.0	i	nt	i
O=C(c1ccc(-n2c(SCc3cc(F)ccc3F)nc3ccccc3c2=O)cc1)N1CCOCC1	5.9	9.9%	4.0	0.651µM*	?	?
COc1ccccc1NC(=O)CSc1nnc(-c2ccccn2)o1	11.6	-1.3%	31.8*	i	?	i
c1ccc2c(CSc3nnc(-c4ccncc4)o3)cccc2c1	-5.5	?	7.9	14.6µM*	-0.1%	i
